# A number with no mark means an inactive call.
# Legend:
# Test in all cases: log2 ratio of Biotin-Ahx-Ub-VS probe labelling (fragment/DMSO); higher = less target engagement (more negative = stronger competition), active = hit call of the paper (q ≤ 0.05, log2 ratio ≤ -1)
# Details in all cases: compound concentration: 200 uM; treatment time: 3 h
# USP19 = target: T1, USP19 (UniProt O94966)
# T1 sequence (whole entry): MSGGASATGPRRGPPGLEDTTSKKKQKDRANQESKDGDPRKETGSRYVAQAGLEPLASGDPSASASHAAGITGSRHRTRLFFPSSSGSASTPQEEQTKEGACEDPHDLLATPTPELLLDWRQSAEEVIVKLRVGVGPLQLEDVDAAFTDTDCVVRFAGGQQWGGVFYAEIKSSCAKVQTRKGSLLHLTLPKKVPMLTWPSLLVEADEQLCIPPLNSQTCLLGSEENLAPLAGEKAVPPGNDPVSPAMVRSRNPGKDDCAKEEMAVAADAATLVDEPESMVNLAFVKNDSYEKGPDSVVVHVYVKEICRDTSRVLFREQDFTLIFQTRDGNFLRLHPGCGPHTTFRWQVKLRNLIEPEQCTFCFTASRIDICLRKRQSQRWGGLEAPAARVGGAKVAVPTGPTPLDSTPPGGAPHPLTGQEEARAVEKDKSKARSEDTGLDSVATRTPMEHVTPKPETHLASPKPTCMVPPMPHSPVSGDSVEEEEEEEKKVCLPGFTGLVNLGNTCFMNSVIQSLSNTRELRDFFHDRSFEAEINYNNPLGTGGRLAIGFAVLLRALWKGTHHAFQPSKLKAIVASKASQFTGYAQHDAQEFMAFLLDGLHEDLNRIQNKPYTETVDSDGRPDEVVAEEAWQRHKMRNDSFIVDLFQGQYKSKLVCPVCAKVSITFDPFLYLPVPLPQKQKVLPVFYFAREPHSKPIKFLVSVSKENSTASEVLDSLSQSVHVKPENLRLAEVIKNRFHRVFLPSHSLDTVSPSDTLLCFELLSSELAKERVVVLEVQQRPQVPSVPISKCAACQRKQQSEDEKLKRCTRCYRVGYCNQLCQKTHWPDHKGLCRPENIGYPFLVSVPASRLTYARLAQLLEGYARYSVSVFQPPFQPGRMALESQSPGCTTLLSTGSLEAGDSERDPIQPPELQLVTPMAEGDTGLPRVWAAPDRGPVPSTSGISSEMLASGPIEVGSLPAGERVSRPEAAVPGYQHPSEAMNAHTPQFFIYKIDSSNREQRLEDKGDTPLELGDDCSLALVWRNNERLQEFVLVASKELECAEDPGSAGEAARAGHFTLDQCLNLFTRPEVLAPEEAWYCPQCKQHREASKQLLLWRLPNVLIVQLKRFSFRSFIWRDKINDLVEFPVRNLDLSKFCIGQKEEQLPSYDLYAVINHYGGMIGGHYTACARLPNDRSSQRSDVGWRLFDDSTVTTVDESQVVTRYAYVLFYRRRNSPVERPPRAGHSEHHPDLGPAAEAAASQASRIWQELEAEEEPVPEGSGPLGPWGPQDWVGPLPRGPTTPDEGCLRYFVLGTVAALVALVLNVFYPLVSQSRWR
# In short: (§1)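 Global-median-normalised Spectronaut label-free quantities were compared by unpaired t-test, and values are average log2 ratios of fragment over vehicle. Only proteins with ≥2 unique peptides were used. HEK293T lysate (495 µg per sample) was treated in triplicate with fragment at 200 µM or vehicle for 3 h and then with Biotin-Ahx-Ub-VS at 0.5 µM final for 1 h. Labelled DUBs were then NeutrAvidin-enriched, digested with LysC and trypsin, and run by diaPASEF LC-MS/MS.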
# USP22 = target: T2, USP22 (UniProt Q9UPT9)
# T2 sequence (whole entry): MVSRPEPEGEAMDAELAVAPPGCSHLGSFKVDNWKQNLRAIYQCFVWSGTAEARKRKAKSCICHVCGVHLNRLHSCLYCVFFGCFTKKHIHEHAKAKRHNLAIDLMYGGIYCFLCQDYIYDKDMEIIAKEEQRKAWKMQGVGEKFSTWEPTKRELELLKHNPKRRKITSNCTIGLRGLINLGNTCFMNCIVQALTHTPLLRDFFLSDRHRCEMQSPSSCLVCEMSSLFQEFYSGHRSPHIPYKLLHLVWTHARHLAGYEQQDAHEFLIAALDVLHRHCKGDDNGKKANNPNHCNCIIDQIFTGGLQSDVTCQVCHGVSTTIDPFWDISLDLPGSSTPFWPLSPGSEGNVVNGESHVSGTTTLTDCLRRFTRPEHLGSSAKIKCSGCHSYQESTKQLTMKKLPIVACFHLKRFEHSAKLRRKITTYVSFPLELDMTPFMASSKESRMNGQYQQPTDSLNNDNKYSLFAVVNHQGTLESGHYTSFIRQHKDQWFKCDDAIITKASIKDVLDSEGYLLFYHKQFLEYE
# In short: as §1
# USP24 = USP24 (UniProt Q9UPU5)
# USP24, sequence (Q9UPU5 whole entry): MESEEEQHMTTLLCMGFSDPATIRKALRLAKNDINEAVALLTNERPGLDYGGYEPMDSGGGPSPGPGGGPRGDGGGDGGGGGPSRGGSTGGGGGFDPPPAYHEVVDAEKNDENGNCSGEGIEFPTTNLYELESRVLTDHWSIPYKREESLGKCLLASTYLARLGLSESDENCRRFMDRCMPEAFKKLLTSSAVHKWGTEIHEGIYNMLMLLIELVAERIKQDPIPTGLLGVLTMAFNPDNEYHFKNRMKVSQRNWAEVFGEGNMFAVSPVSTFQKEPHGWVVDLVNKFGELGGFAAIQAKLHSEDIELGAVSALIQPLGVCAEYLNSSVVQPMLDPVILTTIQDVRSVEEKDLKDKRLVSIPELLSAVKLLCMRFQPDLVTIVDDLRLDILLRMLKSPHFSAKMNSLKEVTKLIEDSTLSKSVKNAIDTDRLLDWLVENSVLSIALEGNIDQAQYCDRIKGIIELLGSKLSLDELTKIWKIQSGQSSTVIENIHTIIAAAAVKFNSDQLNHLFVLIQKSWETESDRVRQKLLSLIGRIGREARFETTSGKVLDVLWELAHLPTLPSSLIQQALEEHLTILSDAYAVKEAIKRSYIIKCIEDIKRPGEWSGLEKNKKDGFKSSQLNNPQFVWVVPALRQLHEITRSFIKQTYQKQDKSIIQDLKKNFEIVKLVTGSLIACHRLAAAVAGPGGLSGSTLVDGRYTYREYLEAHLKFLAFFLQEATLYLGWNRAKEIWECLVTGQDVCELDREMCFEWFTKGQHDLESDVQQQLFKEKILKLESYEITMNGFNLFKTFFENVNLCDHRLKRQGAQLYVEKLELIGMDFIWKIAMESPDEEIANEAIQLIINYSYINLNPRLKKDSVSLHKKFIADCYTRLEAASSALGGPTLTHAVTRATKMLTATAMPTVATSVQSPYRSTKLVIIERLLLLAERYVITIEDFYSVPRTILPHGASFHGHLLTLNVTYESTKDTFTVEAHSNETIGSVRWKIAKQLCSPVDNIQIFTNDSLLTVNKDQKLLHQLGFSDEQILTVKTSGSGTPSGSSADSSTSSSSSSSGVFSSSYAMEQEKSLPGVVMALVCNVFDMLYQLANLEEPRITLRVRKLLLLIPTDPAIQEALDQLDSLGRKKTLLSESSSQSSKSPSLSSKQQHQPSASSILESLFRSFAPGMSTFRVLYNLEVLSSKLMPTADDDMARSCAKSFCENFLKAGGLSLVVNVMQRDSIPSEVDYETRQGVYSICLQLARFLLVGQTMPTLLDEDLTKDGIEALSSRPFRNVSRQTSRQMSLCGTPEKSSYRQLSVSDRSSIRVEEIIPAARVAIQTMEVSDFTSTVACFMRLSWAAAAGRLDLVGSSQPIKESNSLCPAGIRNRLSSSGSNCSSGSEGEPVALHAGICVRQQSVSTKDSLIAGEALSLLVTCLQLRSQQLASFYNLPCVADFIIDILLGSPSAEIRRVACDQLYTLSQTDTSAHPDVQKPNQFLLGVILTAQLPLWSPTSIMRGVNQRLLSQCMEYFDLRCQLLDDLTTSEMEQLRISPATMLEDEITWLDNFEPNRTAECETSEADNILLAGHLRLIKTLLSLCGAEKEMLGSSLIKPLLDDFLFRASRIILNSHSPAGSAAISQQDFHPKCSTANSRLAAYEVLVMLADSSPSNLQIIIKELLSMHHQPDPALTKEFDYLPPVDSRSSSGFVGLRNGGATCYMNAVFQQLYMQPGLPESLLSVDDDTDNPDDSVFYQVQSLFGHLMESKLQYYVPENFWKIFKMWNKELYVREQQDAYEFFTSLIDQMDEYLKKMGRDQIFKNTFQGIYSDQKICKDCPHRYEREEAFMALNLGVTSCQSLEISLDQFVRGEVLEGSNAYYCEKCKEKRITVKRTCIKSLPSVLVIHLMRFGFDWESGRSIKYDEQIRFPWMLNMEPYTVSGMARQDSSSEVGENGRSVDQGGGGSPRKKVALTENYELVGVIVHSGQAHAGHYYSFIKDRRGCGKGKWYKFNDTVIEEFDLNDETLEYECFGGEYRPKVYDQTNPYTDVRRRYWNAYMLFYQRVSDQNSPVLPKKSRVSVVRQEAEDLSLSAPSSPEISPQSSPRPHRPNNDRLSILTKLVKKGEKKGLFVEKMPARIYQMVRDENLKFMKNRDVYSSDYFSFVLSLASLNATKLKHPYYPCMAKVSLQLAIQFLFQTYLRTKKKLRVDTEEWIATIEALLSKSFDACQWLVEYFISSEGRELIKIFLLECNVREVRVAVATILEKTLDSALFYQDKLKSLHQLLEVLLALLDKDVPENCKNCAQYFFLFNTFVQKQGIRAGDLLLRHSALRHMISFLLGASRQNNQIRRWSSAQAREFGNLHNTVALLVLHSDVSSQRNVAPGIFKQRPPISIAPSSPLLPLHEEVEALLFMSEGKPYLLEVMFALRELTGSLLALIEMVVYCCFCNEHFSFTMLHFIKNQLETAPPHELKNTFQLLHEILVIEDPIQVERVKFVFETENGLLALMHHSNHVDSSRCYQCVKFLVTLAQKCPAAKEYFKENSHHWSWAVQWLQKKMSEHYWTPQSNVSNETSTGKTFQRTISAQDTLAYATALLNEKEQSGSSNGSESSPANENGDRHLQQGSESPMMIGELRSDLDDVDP
# In short: as §1
# USP25 = target: T3, USP25 (UniProt Q9UHP3)
# T3 sequence (whole entry): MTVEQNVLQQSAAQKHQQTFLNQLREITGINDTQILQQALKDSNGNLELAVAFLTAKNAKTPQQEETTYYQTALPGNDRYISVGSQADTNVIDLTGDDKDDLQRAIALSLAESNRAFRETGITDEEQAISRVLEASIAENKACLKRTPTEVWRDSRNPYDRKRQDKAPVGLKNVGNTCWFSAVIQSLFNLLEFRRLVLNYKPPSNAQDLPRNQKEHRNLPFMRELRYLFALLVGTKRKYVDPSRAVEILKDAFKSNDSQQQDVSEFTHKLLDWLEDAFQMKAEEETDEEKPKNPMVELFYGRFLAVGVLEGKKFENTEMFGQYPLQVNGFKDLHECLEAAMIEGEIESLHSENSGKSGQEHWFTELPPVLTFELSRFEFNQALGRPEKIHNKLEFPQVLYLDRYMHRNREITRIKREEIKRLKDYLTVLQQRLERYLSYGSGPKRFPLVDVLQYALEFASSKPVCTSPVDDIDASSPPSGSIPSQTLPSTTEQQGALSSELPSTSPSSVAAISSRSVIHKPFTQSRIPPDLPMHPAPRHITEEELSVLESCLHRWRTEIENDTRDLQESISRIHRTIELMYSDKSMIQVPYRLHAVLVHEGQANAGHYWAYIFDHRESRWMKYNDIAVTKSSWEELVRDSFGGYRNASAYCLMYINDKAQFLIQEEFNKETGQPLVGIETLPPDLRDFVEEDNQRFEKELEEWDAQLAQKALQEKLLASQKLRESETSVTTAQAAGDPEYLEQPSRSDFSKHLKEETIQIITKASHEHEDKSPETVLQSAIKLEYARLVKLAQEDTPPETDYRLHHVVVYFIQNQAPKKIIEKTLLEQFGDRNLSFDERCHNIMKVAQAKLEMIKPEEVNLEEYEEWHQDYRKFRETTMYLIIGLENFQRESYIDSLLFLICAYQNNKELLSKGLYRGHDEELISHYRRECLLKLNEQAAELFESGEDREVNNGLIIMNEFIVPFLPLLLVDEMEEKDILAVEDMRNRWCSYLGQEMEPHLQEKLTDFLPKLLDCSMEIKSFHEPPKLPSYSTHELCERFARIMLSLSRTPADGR
# In short: as §1
# USP28 = target: T4, USP28 (UniProt Q96RU2)
# T4 sequence (whole entry): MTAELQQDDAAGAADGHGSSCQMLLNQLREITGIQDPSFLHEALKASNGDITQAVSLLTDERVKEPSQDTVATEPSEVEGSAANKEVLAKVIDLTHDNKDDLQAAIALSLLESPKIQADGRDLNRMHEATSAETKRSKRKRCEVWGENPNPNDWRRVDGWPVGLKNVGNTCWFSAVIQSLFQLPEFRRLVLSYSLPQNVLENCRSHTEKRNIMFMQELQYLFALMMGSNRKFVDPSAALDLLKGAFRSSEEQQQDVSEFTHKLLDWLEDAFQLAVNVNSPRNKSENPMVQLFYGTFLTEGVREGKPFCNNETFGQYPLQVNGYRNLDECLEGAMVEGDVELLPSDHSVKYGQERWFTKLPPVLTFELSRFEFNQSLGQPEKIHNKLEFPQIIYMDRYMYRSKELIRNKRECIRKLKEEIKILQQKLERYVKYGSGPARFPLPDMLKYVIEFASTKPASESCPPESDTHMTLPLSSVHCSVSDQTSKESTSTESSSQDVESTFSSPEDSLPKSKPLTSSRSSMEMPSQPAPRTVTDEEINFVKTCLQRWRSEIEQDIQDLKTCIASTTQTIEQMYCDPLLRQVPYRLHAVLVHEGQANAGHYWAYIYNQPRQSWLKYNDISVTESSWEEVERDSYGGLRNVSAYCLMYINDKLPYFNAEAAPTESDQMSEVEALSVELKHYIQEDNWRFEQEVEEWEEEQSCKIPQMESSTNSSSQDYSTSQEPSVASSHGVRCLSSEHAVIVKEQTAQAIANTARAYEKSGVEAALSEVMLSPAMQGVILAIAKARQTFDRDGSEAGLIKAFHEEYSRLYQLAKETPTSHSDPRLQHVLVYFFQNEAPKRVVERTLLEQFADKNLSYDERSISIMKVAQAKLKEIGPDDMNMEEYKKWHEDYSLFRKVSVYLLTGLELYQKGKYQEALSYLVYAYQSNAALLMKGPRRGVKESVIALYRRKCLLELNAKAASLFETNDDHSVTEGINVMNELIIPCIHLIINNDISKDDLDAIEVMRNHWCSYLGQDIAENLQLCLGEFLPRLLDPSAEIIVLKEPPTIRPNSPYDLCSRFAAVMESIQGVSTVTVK
# In short: as §1
compound,measurement,setting,value
CC(=O)Nc1ccc(NC(=O)CCl)cc1,log2 ratio of Biotin-Ahx-Ub-VS probe labelling,USP19,-0.179
same,log2 ratio of Biotin-Ahx-Ub-VS probe labelling,USP22,-0.0522
same,log2 ratio of Biotin-Ahx-Ub-VS probe labelling,USP24,-0.314
same,log2 ratio of Biotin-Ahx-Ub-VS probe labelling,USP25,-1.33 (active)
same,log2 ratio of Biotin-Ahx-Ub-VS probe labelling,USP28,-0.938

# Source: the supplement of paper PMC11732987, “Enantioselective OTUD7B fragment discovery through chemoproteomics screening and high-throughput optimisation” (Communications Chemistry, 2025)
